An excerpt weighted towards active compounds, which were near 12% of everything screened.
Sfp PPTase inh: qHTS Assay for Inhibitors of Bacillus subtilis Sfp phosphopantetheinyl transferase (PPTase); 4'-phosphopantetheinyl transferase ffp (Bacillus subtilis), Q9F4F7; Biochemical Sfp PPTase activity, qHTS; Potency, µM, actives largely listed as inhibitors; 310,000 tested, 3.5% active; AID 1490, 2009;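 also: the enzyme is Sfp with the accession as filed and its product quenches rhodamine fluorescence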
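Fluorescence-quenching assay with 15 nM Sfp, 5 uM rhodamine-CoA and 12.5 uM BHQ-2-labelled ybbR peptide in pH 7.6 Hepes/MgCl2 buffer. Enzyme was pre-incubated with compound for 15 min at room temperature. Rate was taken from the 30-min fluorescence change (525/598 nm).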
G9a inh: qHTS Assay for Inhibitors of Histone Lysine Methyltransferase G9a; Histone-lysine N-methyltransferase EHMT2 (Homo sapiens), Q96KQ7; G9a H3K9 monomethylation, AlphaScreen, 2 h; Potency, µM (doses to about 102 µM), hits mostly inhibitors; 350,000 tested, 8.8% active; AID 504332, 2011; also: nearly all actives have a fitted effect of over 75% in size
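Chemiluminescent proximity detection of H3K9 monomethylation, read after 10 min bead incubation in the dark. Reaction: 20 nM G9a, 500 nM biotin-H3K9 peptide, 20 uM SAM cofactor, 2 h, room temperature, following 15 min enzyme-compound preincubation.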
TDP1 block: qHTS Assay for Inhibitors of Tyrosyl-DNA Phosphodiesterase (TDP1); Potency, µM (doses to about 130 µM), actives largely listed as inhibitors; 350,000 tested, 0.28% active; Tyrosyl-DNA phosphodiesterase 1 (Homo sapiens), Q9NUW8; recombinant TDP1, AlphaScreen DNA substrate cleavage; also: nearly all actives have a fitted effect of over 40% in size
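Here, a 5' biotin and 3' phosphotyrosine-FITC DNA oligonucleotide reports Tdp1 activity: intact substrate bridges AlphaScreen beads, while cleavage leaves a 3' phosphate and drops signal. All incubations at room temperature.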
HP1b chromo inh: HTS for Inhibitors of HP1-beta Chromodomain Interactions with Methylated Histone Tails | AlphaScreen HP1-beta / biotin-H3K9me3 peptide binding | Potency, µM (highest dose often 114 µM), actives largely listed as inhibitors | 390,000 tested, 0.56% active | AID 540317, 2011; also: nearly all actives have a fitted effect of over 70% in size
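AlphaScreen: HP1-beta (50 nM) preformed 30 min with biotin-H3(1-18)K9me3 peptide (50 nM) in PBS pH 7.4, 0.01% Tween-20. Compound added for 30 min at RT, then streptavidin donor/nickel chelate acceptor beads (10 ug/mL) for 30 min.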
BAZ2B inh: qHTS Assay for Inhibitors of BAZ2B; Bromodomain adjacent to zinc finger domain protein 2B (Homo sapiens), Q9UIF8; AlphaScreen BAZ2B-H3K14Ac peptide displacement; Potency, µM (series often up to 114 µM), actives largely listed as inhibitors; 360,000 tested, 4.4% active; also: nearly all actives have a fitted effect of over 60% in size
Target sequence (Q9UIF8 whole entry, looked up, the tested form may be a part): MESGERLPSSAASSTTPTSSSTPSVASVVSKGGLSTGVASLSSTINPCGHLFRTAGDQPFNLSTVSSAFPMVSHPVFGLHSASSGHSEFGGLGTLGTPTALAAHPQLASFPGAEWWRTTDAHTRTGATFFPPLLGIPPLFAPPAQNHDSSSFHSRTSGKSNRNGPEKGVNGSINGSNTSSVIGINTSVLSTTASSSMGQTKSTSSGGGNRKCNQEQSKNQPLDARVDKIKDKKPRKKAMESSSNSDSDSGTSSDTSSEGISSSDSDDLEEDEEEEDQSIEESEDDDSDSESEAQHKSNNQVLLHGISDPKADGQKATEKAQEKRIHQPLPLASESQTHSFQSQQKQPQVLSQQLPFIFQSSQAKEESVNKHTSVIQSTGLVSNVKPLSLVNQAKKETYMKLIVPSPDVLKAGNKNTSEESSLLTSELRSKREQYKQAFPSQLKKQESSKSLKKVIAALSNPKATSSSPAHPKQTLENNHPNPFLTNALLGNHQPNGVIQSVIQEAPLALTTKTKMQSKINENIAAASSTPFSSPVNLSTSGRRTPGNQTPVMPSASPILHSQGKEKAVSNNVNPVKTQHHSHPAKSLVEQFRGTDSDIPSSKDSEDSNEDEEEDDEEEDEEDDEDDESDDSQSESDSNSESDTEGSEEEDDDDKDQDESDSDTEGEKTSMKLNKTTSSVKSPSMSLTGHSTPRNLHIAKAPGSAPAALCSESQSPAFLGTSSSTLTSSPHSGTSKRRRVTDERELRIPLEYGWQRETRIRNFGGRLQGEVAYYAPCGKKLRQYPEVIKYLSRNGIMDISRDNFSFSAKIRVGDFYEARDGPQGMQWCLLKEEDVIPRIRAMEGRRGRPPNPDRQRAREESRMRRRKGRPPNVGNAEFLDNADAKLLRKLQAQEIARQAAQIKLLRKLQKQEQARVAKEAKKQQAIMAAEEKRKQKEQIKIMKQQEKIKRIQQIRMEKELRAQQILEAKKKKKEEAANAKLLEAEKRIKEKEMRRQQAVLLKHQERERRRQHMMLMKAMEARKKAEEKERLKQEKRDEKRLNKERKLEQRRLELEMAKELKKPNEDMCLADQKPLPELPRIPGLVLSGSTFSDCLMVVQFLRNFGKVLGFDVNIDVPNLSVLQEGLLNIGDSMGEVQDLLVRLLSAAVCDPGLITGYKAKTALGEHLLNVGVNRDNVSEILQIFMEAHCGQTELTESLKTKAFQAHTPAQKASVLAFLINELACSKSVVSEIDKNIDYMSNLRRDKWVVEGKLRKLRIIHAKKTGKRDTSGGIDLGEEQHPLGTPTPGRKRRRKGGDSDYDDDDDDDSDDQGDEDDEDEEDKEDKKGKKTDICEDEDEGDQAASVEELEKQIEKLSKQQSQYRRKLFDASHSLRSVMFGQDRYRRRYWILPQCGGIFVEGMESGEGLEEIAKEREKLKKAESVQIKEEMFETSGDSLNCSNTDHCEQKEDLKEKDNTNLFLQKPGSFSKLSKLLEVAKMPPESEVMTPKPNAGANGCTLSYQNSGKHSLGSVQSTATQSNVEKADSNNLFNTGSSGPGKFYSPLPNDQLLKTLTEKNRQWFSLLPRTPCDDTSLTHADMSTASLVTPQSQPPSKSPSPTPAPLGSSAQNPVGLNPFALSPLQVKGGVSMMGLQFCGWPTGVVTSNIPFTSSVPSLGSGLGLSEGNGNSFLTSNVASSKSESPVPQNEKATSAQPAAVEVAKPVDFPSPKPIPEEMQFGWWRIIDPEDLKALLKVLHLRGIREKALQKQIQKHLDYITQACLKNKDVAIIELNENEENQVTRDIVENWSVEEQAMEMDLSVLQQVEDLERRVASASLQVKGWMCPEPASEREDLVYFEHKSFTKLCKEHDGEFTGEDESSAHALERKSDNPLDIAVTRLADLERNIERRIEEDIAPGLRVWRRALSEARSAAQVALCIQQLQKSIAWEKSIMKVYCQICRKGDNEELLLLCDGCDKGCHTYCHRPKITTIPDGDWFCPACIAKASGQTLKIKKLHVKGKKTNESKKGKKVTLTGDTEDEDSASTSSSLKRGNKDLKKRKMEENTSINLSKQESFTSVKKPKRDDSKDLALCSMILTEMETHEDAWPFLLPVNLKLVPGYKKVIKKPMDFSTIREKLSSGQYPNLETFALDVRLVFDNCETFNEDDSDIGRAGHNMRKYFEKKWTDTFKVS
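Protein-peptide AlphaScreen: BAZ2B 50 nM, b-H3K14Ac 50 nM, 1x PBS pH 7.4 + 0.01% Tween-20. Preincubation 30 min RT; cpd 30 min RT (top 110 uM); beads 20 min RT, light-protected.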
JMJD2A Tudor: qHTS Assay for Inhibitors of JMJD2A-Tudor Domain; AlphaScreen JMJD2A-Tudor / H3K4me3 peptide binding; 390,000 tested, 4.4% active; Potency, µM (highest dose often 114 µM), actives largely listed as inhibitors; Lysine-specific demethylase 4A (Homo sapiens), O75164; also: nearly all actives have a fitted effect of over 50% in size
Hits are given with their value; ! = a repeat was not active; [ ] = another dose, or the depositor's remark. Calls follow the shape of the dose curve; as a rule, active = well fitted curve in the direction sought with a large enough effect; inconclusive = small, poorly fitted or top-dose-only effect, or another doubt; inactive = no such curve, though single readings can be large; an effect the other way counts as inactive or inconclusive.

Screening COC1C(O)C(C)O[C@H](OC2CC[C@@]3(C=O)C4CC[C@]5(C)C(C6=CC(=O)OC6)CC[C@@]5(O)C4CC[C@@H]3C2)C1O (stereo partly specified) returned Sfp PPTase inh inactive, G9a inh inactive[2.33 µM] and TDP1 block inactive.
`Oc1ccccc1/C=N/[n+]1ccccc1` gave Sfp PPTase inh inactive, G9a inh 56µM, TDP1 block inactive, HP1b chromo inh inactive, BAZ2B inh inactive and JMJD2A Tudor inactive.
For CNCCc1c[nH]c2ccccc12 the results were Sfp PPTase inh inactive, G9a inh 28µM, TDP1 block inactive, HP1b chromo inh inactive, BAZ2B inh inactive and JMJD2A Tudor inactive.
`CC(=O)[C@@H]1CC[C@H]2[C@@H]3CC[C@@H]4CC(=O)CC[C@]4(C)[C@H]3CC[C@]12C` gave Sfp PPTase inh inactive, G9a inh inactive and TDP1 block inactive.
For Cc1ccc(NP(=O)(c2ccccc2)c2nc3ccccc3s2)cc1 (stereo unspecified) the results were Sfp PPTase inh inactive, G9a inh 25µM, TDP1 block inactive, HP1b chromo inh inactive, BAZ2B inh inactive and JMJD2A Tudor inactive.
`O=C1NC(=O)N(c2ccccc2)C(=O)/C1=C\C=C\c1ccccc1` gave Sfp PPTase inh 16µM, TDP1 block inactive, HP1b chromo inh inconclusive, BAZ2B inh inactive and JMJD2A Tudor inactive.
CC1(C)C(=O)[C@@H]2OC2[C@@]2(C)C1CC(O)[C@]1(C)C2CC[C@@]2(C)C(c3ccoc3)OC(=O)C3OC312 (stereo partly specified) was read as Sfp PPTase inh inactive and TDP1 block inactive.
C=C1C([C@@]2(C)C(OC(C)=O)CC(=O)O[C@@](C)(COC(C)=O)C2CC(=O)OC)C(OC=O)C(OC(=O)C(OC(C)=O)C(C)CC)[C@]2(C)C(c3ccoc3)CC(=O)C12O (stereo partly specified) was read as Sfp PPTase inh inactive, G9a inh inactive[2.33 µM] and TDP1 block inactive.
`O=NN1CCCC1c1cccnc1` (stereo unspecified) gave Sfp PPTase inh inactive, G9a inh inactive and TDP1 block inactive.
For CCOc1ccccc1N=C1SCCCN1C the results were Sfp PPTase inh inactive, G9a inh 5µM, TDP1 block inactive, HP1b chromo inh inactive, BAZ2B inh inactive and JMJD2A Tudor 79µM.
O=C(c1ccc2c(c1)N(Cc1ccc(F)cc1)CCS2)N1CCC2(CC1)OCCO2 was read as Sfp PPTase inh inactive, G9a inh inactive, TDP1 block inactive, HP1b chromo inh inactive, BAZ2B inh inconclusive and JMJD2A Tudor inactive.
CC(C)Oc1ccc(Cc2c(O)[nH]c(=O)[nH]c2=O)cc1 was read as Sfp PPTase inh inactive, G9a inh inactive, TDP1 block inactive, HP1b chromo inh inactive, BAZ2B inh inactive and JMJD2A Tudor inactive.
CC(n1cc(C[C@H](N)C(=O)O)c2ccccc21)n1cc(C[C@H](N)C(=O)O)c2ccccc21 was read as Sfp PPTase inh 28.2µM, G9a inh inactive and TDP1 block inactive.
For COC(=O)c1ccccc1N=Cc1c(O)[nH]c(=S)[nH]c1=O the results were Sfp PPTase inh inactive, G9a inh inconclusive, TDP1 block inactive, HP1b chromo inh inactive, BAZ2B inh inactive and JMJD2A Tudor inactive[11.4 µM].
Screening Clc1ccc(CCC(Cn2ccnc2)Sc2c(Cl)cccc2Cl)cc1 (stereo unspecified) returned G9a inh inconclusive, HP1b chromo inh inactive, BAZ2B inh inconclusive and JMJD2A Tudor 25µM.
CN1C(=O)C(Cc2cccc3ccccc23)C(=O)N(C)C1=O was read as Sfp PPTase inh inactive, G9a inh inconclusive, TDP1 block inactive, HP1b chromo inh inactive, BAZ2B inh inactive and JMJD2A Tudor inactive.
CCCc1nnc(NC(=O)CCC(=O)N2CCN(CCOC(c3ccccc3)c3ccccc3)CC2)s1 was read as Sfp PPTase inh inactive, G9a inh inactive, TDP1 block inactive, HP1b chromo inh inactive, BAZ2B inh inactive and JMJD2A Tudor inactive.
`CNNC` gave Sfp PPTase inh 11µM and TDP1 block inactive.
`Oc1c(Cl)c(Cl)cc(Cl)c1Cl` gave TDP1 block inactive.
C[C@H](CCC(=O)O)[C@H]1CC[C@@H]2[C@H]3CC[C@H]4C[C@@H](O)CC[C@@]4(C)[C@H]3CC[C@]21C was read as Sfp PPTase inh inactive, G9a inh inactive[21.5 µM] and TDP1 block inactive.
For CN1[C@@H]2CC[C@H]1CC(OC1c3ccccc3CCc3ccccc31)C2 (stereo partly specified) the results were Sfp PPTase inh inactive, G9a inh inactive[5.15 µM], TDP1 block inactive, HP1b chromo inh inactive, BAZ2B inh inactive and JMJD2A Tudor 79µM.
CCOc1ccccc1NC(=O)c1sc2nc3c(cc2c1N)CN(Cc1ccccc1)CC3 was read as G9a inh inconclusive, TDP1 block inactive, HP1b chromo inh inactive, BAZ2B inh inactive and JMJD2A Tudor inactive.
For CN(C)C(=O)Nc1cccc(C(F)(F)F)c1 the results were TDP1 block inactive.
Nc1ccc2ccc3cccc[n+]3c2c1 was read as Sfp PPTase inh inactive, G9a inh 35µM, HP1b chromo inh inactive, BAZ2B inh inactive and JMJD2A Tudor inactive.
For CN(C)C(=S)SSC(=S)N(C)C the results were Sfp PPTase inh 3.5µM!, G9a inh 1.3µM, TDP1 block inactive, HP1b chromo inh inactive, BAZ2B inh inactive and JMJD2A Tudor inactive.
CCN(CC)CCN=Cc1c(O)n(Cc2ccco2)c(=O)[nH]c1=O was read as Sfp PPTase inh inactive, TDP1 block inactive, HP1b chromo inh inactive, BAZ2B inh inactive and JMJD2A Tudor inactive.
For N/C(=N\N=C/c1ccc(-c2ccc(O)c(C(=O)O)c2)o1)N[N+](=O)[O-] the results were Sfp PPTase inh 50.1µM, G9a inh 25.1µM, TDP1 block 2.82µM, HP1b chromo inh 15.8µM, BAZ2B inh 25.1µM and JMJD2A Tudor 11.2µM.
Cc1ccc2nc3sc(=O)sc3nc2c1 was read as Sfp PPTase inh inconclusive and TDP1 block inactive.
Screening COc1ccc(/C=N/N=C(/N)N[N+](=O)[O-])c(OC)c1 returned Sfp PPTase inh inactive, G9a inh inactive, TDP1 block inactive, HP1b chromo inh inactive, BAZ2B inh inactive and JMJD2A Tudor inactive.
For CC(C)c1cc2c(c(O)c1O)[C@]1(C(=O)O)CCCC(C)(C)C1CC2 (stereo partly specified) the results were Sfp PPTase inh inactive, G9a inh inactive[2.33 µM] and TDP1 block inconclusive.
